Measured values as given in the OligoGym collection.
Further: reference of the scale not given here.

What follows are sequences tested against C9orf37 (assay: pooled miR-30 sensor sort-seq; sequence = guide strand). Conditions: shRNA.
For TCCAGTTCTCCTTTAGGGCGAA, the sensor-assay potency score (higher = more potent) was -0.959.
ATGGTGGTGAAGAAGGCTCTGG gave a sensor-assay potency score (higher = more potent) of -0.917.
Work on TTTGTCAGTTACCTTATCTATA yielded a sensor-assay potency score (higher = more potent) of -0.888.
TTCTCCTTTAGGGCGAAGGGGT showed a sensor-assay potency score (higher = more potent) of -1.42.
For TATCTATAAAATGCACAGGACC, the sensor-assay potency score (higher = more potent) was -1.69.
In the case of TACCTTATCTATAAAATGCACA, the sensor-assay potency score (higher = more potent) is reported as -0.634.
In the case of TTACCTTATCTATAAAATGCAC, the sensor-assay potency score (higher = more potent) is reported as -0.752.
AAATGCACAGGACCAGGCCGGG gave a sensor-assay potency score (higher = more potent) of -1.34.
TCAAATTCCAGTTCTCCTTTAG showed a sensor-assay potency score (higher = more potent) of -1.07.
Sequence TCTGTGGAACAGCATTTCTCAA has a sensor-assay potency score (higher = more potent) of -1.65.
Work on TTATCTATAAAATGCACAGGAC yielded a sensor-assay potency score (higher = more potent) of -1.03.
With TTCTGTGGAACAGCATTTCTCA the sensor-assay potency score (higher = more potent) was -0.352.

Each sequence was assayed against C9orf72 in the same assay as above. Conditions: shRNA.
TATATTGTAAACATAGGTCTGT gave a sensor-assay potency score (higher = more potent) of 0.698.
Work on TACAGTAATTCTACACACCAAA yielded a sensor-assay potency score (higher = more potent) of -0.818.
In the case of TAAAATAAACAAAACACCCTAA, the sensor-assay potency score (higher = more potent) is reported as 0.0855.
TATGCATCCATATTCTTCCTTT gave a sensor-assay potency score (higher = more potent) of -0.33.
TTACAGGAATCACTTCTCCAGT gave a sensor-assay potency score (higher = more potent) of -1.29.
In the case of TTAATCTATCAACACACACTCT, the sensor-assay potency score (higher = more potent) is reported as -0.521.
For TACATCTATAGCACCACTCTCT, the sensor-assay potency score (higher = more potent) was -0.415.
Work on TTGACATCCACATCTATGTGTG yielded a sensor-assay potency score (higher = more potent) of -0.37.
Sequence TTTCACTAGAGTGTCTCTGTGT has a sensor-assay potency score (higher = more potent) of 0.565.
TAATCTATCAACACACACTCTA gave a sensor-assay potency score (higher = more potent) of 0.268.
In the case of TATTTCTTCAGGAACACTGTGT, the sensor-assay potency score (higher = more potent) is reported as 0.74.
TAAATCAAGGTCTATCTTCAGG gave a sensor-assay potency score (higher = more potent) of -0.851.

The sequences below were run against C9orf93 in the same assay as above. Conditions: shRNA.
Sequence TAAACAACGCAACTGCTCCTTT has a sensor-assay potency score (higher = more potent) of 0.206.
TTTGCTTCTGCAACGATGCTGT gave a sensor-assay potency score (higher = more potent) of 0.756.
Sequence TTCCTTTCTAGCAACAGCTAGG has a sensor-assay potency score (higher = more potent) of -0.694.
TTTGGTAAAGGTGTCTTCCTGA showed a sensor-assay potency score (higher = more potent) of 0.821.
For TTGGTTGTTATTTCTAACTTTT, the sensor-assay potency score (higher = more potent) was -0.955.
In the case of TTAATTGTACTGTTAACTCTTC, the sensor-assay potency score (higher = more potent) is reported as -0.0565.
Work on TTAACTCTTTATTAACATCAGC yielded a sensor-assay potency score (higher = more potent) of -1.03.
Sequence TTTAGTGTGAGAGTCTATCTTC has a sensor-assay potency score (higher = more potent) of 0.39.
For TTGTCTTTGCTTGAAGTTCTGA, the sensor-assay potency score (higher = more potent) was 0.0324.
Sequence TTGCACAGCAGTATCTTGCTCC has a sensor-assay potency score (higher = more potent) of 0.17.
TTGAATGGTCTCGTGATCCTAT showed a sensor-assay potency score (higher = more potent) of 0.611.

The sequences below were run against CA4 in the same assay as above. Conditions: shRNA.
TCGTAGTGCTCATCTCAGGTTT gave a sensor-assay potency score (higher = more potent) of -0.761.
In the case of TGTCTGTTCCTTGTCGTAGTAC, the sensor-assay potency score (higher = more potent) is reported as -0.69.
With TTGGACAGTCCACGTTTGCTTC the sensor-assay potency score (higher = more potent) was -0.84.
TCGTAGTACAGCTTCTGAGAGA was tested, and the sensor-assay potency score (higher = more potent) was -0.918.
TTTCTCATGTACTATGTGCATC showed a sensor-assay potency score (higher = more potent) of -0.994.
